Test results published in PubChem BioAssay (EPA / NIEHS).
Records with an inconclusive call do not appear. Active and inactive are the calls of the source. The calls were made as follows: active = hit-call score of the fitted dose curve at least 0.9, where 1 is the maximum; inconclusive = response in the unintended direction; inactive = score below 0.9.

Columns and labels:
[1] = Tanguay_ZF_120hpf_CIRC_legacy: (Legacy) Oregon State University Tanguay Lab 120 Hour Post-fertilization zebrafish Assay for Circulatory Malformation (AID 2283651)
Procedure, shortened: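 Dechorionated wild-type 5D zebrafish embryos, one per well, statically exposed from 6 to 120 hpf at 28C with 0.64% DMSO; circulatory malformation scored present/absent by brightfield microscopy at 120 hpf, dead embryos excluded.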

[2] = Tanguay_ZF_120hpf_SWIM_legacy: (Legacy) Oregon State University Tanguay Lab 120 Hour Post-fertilization zebrafish Assay for Swim Bladder Malformation (AID 2283654);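 also: swim bladder malformation in each larva scored yes or no under brightfield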
Procedure, shortened: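 Embryos lacking chorions were exposed individually and statically to test chemical from 6 to 120 hpf at 28C, with 0.64% DMSO as vehicle. At 120 hpf, swim bladder malformation was recorded as present or absent by brightfield microscopy.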

[3] = Tanguay_ZF_120hpf_TRUN_legacy: (Legacy) Oregon State University Tanguay Lab 120 Hour Post-fertilization zebrafish Assay for Truncated Body (AID 2283655)
Procedure, shortened: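 5D wild-type larvae; pronase dechorionation; static exposure 6→120 hpf, 28C; DMSO 0.64% final; 5uM trimethyltin chloride positive control. Readout: presence/absence of truncated body, analyzed relative to DMSO.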

[4] = Tanguay_ZF_120hpf_NC_legacy: (Legacy) Oregon State University Tanguay Lab 120 Hour Post-fertilization zebrafish Assay for Notochord and Tail Malformation (AID 2283656)
Procedure, shortened: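 Dechorionated Tropical 5D wild-type zebrafish embryos, one per well from 6 hpf, statically exposed to 120 hpf at 28C in 0.64% DMSO final. Notochord distortion scored present/absent by brightfield; dead embryos excluded.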

[5] = system: Thyroperoxidase (TPO), gene 54314; assay: CCTE_Simmons_AUR_rTPO: CCTE's Amplex UltraRed Assay for Thyroperoxidase (TPO) Inhibition, Simmons Lab (AID 2283662);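 also: potency for loss of signal meaning inhibition of peroxidase activity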
Procedure, shortened: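 Endpoint is decreased Amplex UltraRed fluorescence after a 30-min, 37C reaction of rat thyroid microsomes with 300 uM H2O2. Eight test concentrations (5 nM–87.5 uM final) in 0.5% DMSO, three biological replicates each.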

[6] = CCTE_Simmons_CellTiterGLO_HEK293T: Viability Assessment in CCTE's Assays for Thyroperoxidase (TPO) Inhibition, Simmons Lab (AID 2283665);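 as to AC50: cells exposed to compound for 24 h before readout; actives reduce ATP signal below DMSO vehicle meaning cytotoxicity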
Procedure, shortened: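 HEK293T cells in DMEM with 1% FBS, dosed 24 h at 37C with 8 concentrations, 5 nM–87.5 uM final, 0.5% DMSO. ATP measured by CellTiter Glo luminescence; loss of signal vs DMSO, three biological replicates.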

Measured: AC50

CC(O)CCO (stereo not given)
inactive: [1] | [2] | [3] | [4]

Nc1cc(Cl)cc(C(=O)O)c1Cl
active: [5] 24.2 µM
inactive: all other assays above

COC(=O)Nc1nc2ccccc2[nH]1
active: [5] 24.5 µM | [6] 1.41 µM
inactive: all other assays above

Cn1cc(-c2ccccc2)c(=O)c(-c2cccc(C(F)(F)F)c2)c1
inactive: [1] | [2] | [3] | [4]

CC(C)(OOC(C)(C)c1ccccc1)c1ccccc1
inactive: [1] | [2] | [3] | [4]

COc1cc(C=O)cc2c1[C@H](COC(N)=O)[C@]1(OC(C)=O)ON2C[C@H]2[C@@H]1N2C(C)=O
inactive: [1] | [2] | [3] | [4]

Cc1ccc(N)cc1
active: [5] 0.0844 µM
inactive: all other assays above

CN(C)[C@@H]1C(=O)C(C(N)=O)=C(O)[C@@]2(O)C(=O)C3=C(O)c4c(O)cccc4[C@@](C)(O)[C@H]3C[C@@H]12
active: [5] 10.7 µM
inactive: all other assays above

Cc1cc(N=Nc2ccccc2C)ccc1N
active: [3] 48.2 µM | [5] 9.17 µM | [6] 18.9 µM
inactive: [1] | [2] | [4]

Brc1ccc(Oc2ccccc2)cc1
inactive: [1] | [2] | [3] | [4]

CC(C)N(Cc1ccccc1)C(=O)C(C)(C)C
inactive: [1] | [2] | [3] | [4]

Cc1cccc(N)c1N
active: [5] 2.35 µM | [6] 4.54 µM
inactive: all other assays above

Nc1ccc([N+](=O)[O-])cc1
inactive: [1] | [2] | [3] | [4]

Cc1ccc(N)c(N)c1
active: [5] 1.68 µM
inactive: all other assays above
